Laboratory results from PubChem BioAssay (Tox21).
“And” between values parts separate entries of the source, which are not always exact repeats. Equal entries are not always repeated. Results filed as inconclusive are left out. The source made the active and inactive calls. The call rests on the fitted dose curve; in most records, active means well fitted cell-killing curve with a large enough effect in the repeat runs; inconclusive means weak or mixed curves; inactive means no such curve, though single readings can be large or run the other way.

test: qHTS assay for identifying genotoxic compounds that show differential cytotoxicity against isogenic chicken DT40 cell lines with known DNA damage response pathways - Rad54/Ku70 mutant cell line (AID 743015); settings: DT40 Rad54/Ku70 mutant viability, CellTiter-Glo, 40 h; series mostly up to 66.8 µM; activity change, negative = cytotoxicity: at the top concentration; further: nearly all actives have a fitted effect of over 60% in size
On the % scale 0 is the no-effect control and ±100 the full control effect; potency means the concentration at half of the fitted maximal effect.

Compound	Potency	activity change, negative = cytotoxicity
CC[C@H]1OC(=O)[C@H](C)C(=O)[C@H](C)[C@@H](O[C@@H]2O[C@H](C)C[C@H](N(C)C)[C@H]2O)[C@](C)(OC)C[C@@H](C)C(=O)[C@H](C)[C@H]2N(CCCCn3cnc(-c4cccnc4)c3)C(=O)O[C@]12C	6.68 µM (active)	–
COc1cccc2c1[C@@H]1CN(CCCCn3c(=O)[nH]c4c(sc5ncc(-c6ccccc6)nc54)c3=O)C[C@@H]1CO2	11.9 µM (active)	–
O=P(O)(O)OP(=O)(O)OP(=O)(O)O	–	-0.669% (inactive)
NC[C@@H]1CC[C@@H](N)[C@@H](O[C@H]2[C@H](O)[C@@H](O[C@H]3O[C@H](CO)[C@@H](O)[C@H](N)[C@H]3O)[C@H](N)C[C@@H]2N)O1	–	5.95% (inactive)
CC(=O)OCC(=O)[C@@]1(O)CC[C@H]2[C@@H]3CCC4=CC(=O)CC[C@]4(C)C3=CC[C@@]21C	–	6.64% (inactive)
CN1CCN(CCCN2c3ccccc3Sc3ccc(Cl)cc32)CC1	8.41 µM (active)	–
CN1CC[C@H](c2c(O)cc(O)c3c(=O)cc(-c4ccccc4Cl)oc23)[C@H](O)C1	0.15 µM (active)	–
COc1c(Br)cc(Br)c(C)c1Br	–	-2.61% (inactive)
CC12CCC(C[N+](C)(CCC[N+](C)(C)C)C1)C2(C)C (stereo not drawn)	–	-0.244% (inactive)
O=C1c2c(O)cccc2[C@H]([C@@H]2O[C@H](CO)[C@@H](O)[C@H](O)[C@H]2O)c2cc(CO)cc(O)c21	inactive	–
NCC(O)CC(=O)O (stereo not drawn)	–	7.71% (inactive)
CCOc1ccc(S(=O)(=O)O)c2cccnc12	–	0.219% (inactive)
CC12CCC(C1)C(C)(C)C2=O (stereo not drawn)	–	6.4% (inactive)
CN1C(=O)C[C@@H](C(=O)N[C@@H](Cc2cnc[nH]2)C(=O)N2CCC[C@H]2C(N)=O)NC1=O	–	2.33% (inactive)
NC[C@H]1O[C@H](O[C@H]2[C@H](O)[C@@H](O[C@H]3O[C@H](CO)[C@@H](O)[C@H](N)[C@H]3O)[C@H](N)C[C@@H]2N)[C@H](N)C[C@@H]1O	–	5.96% [at 30.7 µM] (inactive)
NCC[C@H](O)C(=O)N[C@@H]1C[C@H](N)[C@@H](O[C@H]2O[C@H](CN)CC[C@H]2N)[C@H](O)[C@H]1O[C@H]1O[C@H](CO)[C@@H](O)[C@H](N)[C@H]1O	–	0.411% (inactive)
CC1(C)S[C@@H]2[C@H](NC(=O)[C@@H](NC(=O)N3CCNC3=O)c3ccccc3)C(=O)N2[C@H]1C(=O)O	–	7.42% [at 30.7 µM] (inactive)

Compound	Potency	activity change, negative = cytotoxicity
C=CC[N@@+]12CC[C@@]34c5ccccc5N5/C=C6/[C@H]7C[C@H]8[C@@]9(CC[N@@+]8(CC=C)C/C7=C/CO)c7ccccc7N(/C=C(/[C@@H](C[C@@H]31)/C(=C\CO)C2)[C@H]54)[C@@H]69	–	3.66% [at 30.7 µM] (inactive)
CC(C)Cc1ccc([C@H](C)C(=O)O)cc1	–	-8.34% (inactive)
COc1cc2c(cc1OC)[C@@H](Cc1cc(OC)c(OC)c(OC)c1)[N+](C)(CCCOC(=O)CC/C=C/CCC(=O)OCCC[N+]1(C)CCc3cc(OC)c(OC)cc3[C@H]1Cc1cc(OC)c(OC)c(OC)c1)CC2 (stereo partly drawn)	inactive	–
FC(F)(F)C(F)(F)C(F)(F)C(F)(F)C(F)(F)F	–	0.0863% (inactive)
COc1ccc(/C=N/NC(=O)c2ccncc2)c(C(=O)O)c1OC	–	7.18% (inactive)
C[C@]12O[C@H](C[C@]1(O)CO)n1c3ccccc3c3c4c(c5c6ccccc6n2c5c31)CNC4=O	0.376 µM (active)	–
Cc1cc(-c2ccc(N=Nc3ccc4c(S(=O)(=O)O)cc(S(=O)(=O)O)c(N)c4c3O)c(C)c2)ccc1N=Nc1ccc2c(S(=O)(=O)O)cc(S(=O)(=O)O)c(N)c2c1O	11.9 µM (active) and 23.7 µM (active)	–
CC[N+](CC)(CC)CCC(O)(c1ccccc1)C1CCCCC1 (stereo not drawn)	–	-0.916% [at 30.7 µM] (inactive)
CC(C)c1ncc([N+](=O)[O-])n1C	–	3.74% (inactive)
CC[C@H](C)C(=O)O[C@H]1CCC=C2C=C[C@H](C)[C@H](CC[C@@H]3C[C@@H](O)CC(=O)O3)[C@H]21	11.9 µM (active)	–
CCN(CC)CCNC(=O)c1ccc(NS(C)(=O)=O)cc1	–	2.48% (inactive)
CN(C)CCc1c[nH]c2ccc(Cn3cncn3)cc12	–	1.98% (inactive)
C=C1C(=C/C=C2\CCC[C@]3(C)[C@@H]([C@H](C)CCCC(C)C)CC[C@@H]23)C[C@@H](O)C[C@@H]1O	6.68 µM (active)	–
C/C=C/C1=C(C(=O)O)N2C(=O)[C@@H](NC(=O)[C@H](N)c3ccc(O)cc3)[C@H]2SC1	–	2.37% (inactive)
O=C1C2CC3CC1CC(O)(C3)C2	–	4.44% (inactive)
COC(=O)C[C@](O)(CCCC(C)(C)O)C(=O)O[C@@H]1C(OC)=CC23CCCN2CCc2cc4c(cc2[C@H]13)OCO4 (stereo partly drawn)	0.0237 µM (active)	–
